The results in this text go back to the supplement of paper PMC10849652.

Targets with a hit are over-represented here; the source holds about 8,800 in all. About 0.5% of all pairs of compound and target were hits.

Chain of UniProt Q9NRW4 (Q9NRW4 whole entry, looked up): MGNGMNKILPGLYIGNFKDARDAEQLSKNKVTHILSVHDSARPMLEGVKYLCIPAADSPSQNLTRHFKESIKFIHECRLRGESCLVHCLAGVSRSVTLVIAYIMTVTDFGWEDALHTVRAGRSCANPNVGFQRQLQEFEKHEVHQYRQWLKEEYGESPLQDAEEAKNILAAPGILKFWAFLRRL
Chain of UniProt Q9NV70 (Q9NV70 whole entry, looked up): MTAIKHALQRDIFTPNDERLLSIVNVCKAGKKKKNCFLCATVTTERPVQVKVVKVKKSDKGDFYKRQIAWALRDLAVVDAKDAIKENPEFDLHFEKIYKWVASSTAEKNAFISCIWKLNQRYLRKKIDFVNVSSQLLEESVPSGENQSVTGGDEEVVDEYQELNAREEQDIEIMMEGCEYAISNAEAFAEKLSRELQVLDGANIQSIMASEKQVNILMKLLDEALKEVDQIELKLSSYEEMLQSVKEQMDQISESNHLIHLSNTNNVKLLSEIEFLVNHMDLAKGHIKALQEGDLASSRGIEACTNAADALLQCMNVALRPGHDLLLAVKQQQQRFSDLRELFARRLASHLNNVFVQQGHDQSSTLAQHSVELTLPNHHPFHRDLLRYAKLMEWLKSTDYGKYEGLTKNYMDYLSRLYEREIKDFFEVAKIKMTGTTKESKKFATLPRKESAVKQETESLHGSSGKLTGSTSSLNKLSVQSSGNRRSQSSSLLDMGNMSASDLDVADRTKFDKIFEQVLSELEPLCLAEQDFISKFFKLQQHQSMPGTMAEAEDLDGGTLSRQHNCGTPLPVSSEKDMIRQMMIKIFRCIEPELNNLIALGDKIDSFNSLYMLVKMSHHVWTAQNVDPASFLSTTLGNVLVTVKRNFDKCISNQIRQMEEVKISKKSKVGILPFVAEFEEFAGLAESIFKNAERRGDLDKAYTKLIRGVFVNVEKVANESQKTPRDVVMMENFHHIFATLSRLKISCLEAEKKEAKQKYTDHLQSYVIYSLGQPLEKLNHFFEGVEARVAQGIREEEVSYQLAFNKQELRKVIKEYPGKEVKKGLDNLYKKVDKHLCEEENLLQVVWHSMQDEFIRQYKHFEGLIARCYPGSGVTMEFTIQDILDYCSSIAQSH
Chain of UniProt P54852 (P54852 whole entry, looked up): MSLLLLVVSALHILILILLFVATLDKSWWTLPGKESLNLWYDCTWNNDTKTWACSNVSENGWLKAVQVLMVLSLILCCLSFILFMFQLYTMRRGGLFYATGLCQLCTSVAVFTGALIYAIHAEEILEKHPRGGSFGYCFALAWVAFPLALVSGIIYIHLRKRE
Chain of UniProt Q9Y285 (Q9Y285 whole entry, looked up): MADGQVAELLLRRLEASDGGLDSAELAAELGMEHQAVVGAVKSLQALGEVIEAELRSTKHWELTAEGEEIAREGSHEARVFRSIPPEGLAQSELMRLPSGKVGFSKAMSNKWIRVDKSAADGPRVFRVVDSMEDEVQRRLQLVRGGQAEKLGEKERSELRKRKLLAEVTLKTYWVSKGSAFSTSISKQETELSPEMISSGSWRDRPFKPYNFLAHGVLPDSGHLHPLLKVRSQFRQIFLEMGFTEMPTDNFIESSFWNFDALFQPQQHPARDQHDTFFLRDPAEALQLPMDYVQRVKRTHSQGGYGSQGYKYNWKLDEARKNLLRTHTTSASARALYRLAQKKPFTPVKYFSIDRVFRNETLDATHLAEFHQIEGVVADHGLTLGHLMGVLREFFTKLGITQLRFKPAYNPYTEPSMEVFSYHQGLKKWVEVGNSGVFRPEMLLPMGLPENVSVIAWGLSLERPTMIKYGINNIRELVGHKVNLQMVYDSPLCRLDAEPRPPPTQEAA
Chain of UniProt Q8TB52 (Q8TB52 whole entry, looked up): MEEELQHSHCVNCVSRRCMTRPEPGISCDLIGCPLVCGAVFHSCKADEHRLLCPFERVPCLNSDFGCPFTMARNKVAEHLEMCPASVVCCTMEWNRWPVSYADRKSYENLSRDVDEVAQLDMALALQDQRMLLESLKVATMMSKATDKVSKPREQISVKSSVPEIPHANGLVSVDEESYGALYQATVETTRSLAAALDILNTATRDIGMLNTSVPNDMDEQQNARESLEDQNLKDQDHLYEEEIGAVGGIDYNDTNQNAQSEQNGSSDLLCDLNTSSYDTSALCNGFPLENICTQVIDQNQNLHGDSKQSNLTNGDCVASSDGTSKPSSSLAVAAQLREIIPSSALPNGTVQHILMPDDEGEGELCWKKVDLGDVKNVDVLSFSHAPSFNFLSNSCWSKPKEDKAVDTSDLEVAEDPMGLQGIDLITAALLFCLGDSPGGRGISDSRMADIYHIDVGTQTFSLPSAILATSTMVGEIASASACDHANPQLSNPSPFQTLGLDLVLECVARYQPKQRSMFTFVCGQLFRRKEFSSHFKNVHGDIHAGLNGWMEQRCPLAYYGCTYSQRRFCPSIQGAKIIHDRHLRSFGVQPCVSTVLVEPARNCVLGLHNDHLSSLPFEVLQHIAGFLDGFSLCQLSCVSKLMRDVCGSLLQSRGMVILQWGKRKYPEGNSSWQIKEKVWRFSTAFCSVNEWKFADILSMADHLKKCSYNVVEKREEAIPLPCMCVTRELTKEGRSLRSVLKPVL
Chain of UniProt Q8N5C7 (Q8N5C7 whole entry, looked up): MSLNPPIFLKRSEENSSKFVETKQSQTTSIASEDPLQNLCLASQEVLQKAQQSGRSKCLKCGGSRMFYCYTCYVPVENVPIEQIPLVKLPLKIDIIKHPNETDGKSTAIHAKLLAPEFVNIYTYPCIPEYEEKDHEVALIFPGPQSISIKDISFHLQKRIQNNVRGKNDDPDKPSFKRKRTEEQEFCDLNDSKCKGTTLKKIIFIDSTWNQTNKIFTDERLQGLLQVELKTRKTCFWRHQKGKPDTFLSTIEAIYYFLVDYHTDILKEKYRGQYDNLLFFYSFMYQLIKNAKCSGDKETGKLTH
Chain of UniProt P37268 (P37268 whole entry, looked up): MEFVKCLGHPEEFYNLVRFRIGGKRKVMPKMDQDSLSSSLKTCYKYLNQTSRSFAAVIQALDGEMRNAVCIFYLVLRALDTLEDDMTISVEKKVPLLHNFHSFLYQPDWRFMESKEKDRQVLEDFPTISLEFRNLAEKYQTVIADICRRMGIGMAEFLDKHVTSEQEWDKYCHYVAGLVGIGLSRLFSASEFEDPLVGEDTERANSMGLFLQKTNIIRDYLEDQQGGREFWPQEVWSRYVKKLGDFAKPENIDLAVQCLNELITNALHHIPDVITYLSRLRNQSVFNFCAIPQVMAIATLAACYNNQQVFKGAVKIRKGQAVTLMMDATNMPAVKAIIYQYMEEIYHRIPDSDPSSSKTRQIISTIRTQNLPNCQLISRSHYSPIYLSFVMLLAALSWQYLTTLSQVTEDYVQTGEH
Chain of UniProt O15117 (O15117 whole entry, looked up): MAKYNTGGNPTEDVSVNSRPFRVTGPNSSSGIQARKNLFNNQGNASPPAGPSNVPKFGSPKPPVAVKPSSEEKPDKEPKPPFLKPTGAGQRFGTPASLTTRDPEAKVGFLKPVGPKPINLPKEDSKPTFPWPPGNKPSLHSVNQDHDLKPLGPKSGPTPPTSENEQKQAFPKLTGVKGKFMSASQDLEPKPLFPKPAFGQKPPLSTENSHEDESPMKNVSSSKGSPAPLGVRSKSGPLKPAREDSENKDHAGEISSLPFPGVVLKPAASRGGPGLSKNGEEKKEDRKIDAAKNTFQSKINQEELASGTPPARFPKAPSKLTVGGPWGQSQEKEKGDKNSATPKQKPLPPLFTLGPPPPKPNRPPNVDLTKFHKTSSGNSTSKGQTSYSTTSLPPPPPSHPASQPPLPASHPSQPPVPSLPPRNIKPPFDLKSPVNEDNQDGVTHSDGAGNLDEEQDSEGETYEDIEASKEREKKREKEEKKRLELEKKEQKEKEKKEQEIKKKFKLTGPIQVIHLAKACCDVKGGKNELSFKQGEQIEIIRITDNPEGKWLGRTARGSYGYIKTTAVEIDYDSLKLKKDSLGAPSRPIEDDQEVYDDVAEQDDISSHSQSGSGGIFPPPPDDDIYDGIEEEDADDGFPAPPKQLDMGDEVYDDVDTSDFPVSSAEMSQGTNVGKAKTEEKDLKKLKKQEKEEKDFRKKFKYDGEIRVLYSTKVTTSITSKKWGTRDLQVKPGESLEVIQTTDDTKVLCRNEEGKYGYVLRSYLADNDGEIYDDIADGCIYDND
Chain of UniProt Q6IPR1 (Q6IPR1 whole entry, looked up): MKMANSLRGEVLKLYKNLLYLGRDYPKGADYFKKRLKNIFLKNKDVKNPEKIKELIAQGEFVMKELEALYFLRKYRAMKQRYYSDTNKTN
Chain of UniProt P62942 (P62942 whole entry, looked up): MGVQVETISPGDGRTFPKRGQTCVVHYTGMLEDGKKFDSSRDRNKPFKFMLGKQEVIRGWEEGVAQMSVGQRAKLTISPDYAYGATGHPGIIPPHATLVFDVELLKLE
Chain of UniProt Q8NFF5 (Q8NFF5 whole entry, looked up): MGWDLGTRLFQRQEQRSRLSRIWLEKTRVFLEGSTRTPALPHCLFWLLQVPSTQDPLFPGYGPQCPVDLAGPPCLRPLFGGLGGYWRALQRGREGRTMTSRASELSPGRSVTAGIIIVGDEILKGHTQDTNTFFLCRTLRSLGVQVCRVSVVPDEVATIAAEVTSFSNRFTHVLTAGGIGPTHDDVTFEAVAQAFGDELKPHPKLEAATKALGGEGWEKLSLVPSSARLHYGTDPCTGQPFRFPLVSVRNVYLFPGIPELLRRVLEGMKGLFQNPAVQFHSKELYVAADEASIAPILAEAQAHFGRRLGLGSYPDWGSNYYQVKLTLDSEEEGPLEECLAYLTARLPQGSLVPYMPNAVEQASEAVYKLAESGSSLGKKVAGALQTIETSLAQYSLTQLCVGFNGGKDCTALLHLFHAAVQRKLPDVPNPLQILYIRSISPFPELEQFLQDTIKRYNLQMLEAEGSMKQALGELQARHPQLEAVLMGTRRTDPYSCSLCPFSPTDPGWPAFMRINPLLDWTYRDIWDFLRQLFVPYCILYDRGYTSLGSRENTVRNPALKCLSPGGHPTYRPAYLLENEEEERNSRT

Compound in this test: NCC(=O)Nc1ccc(-n2nc(C(F)(F)F)cc2-c2ccc3c(ccc4ccccc43)c2)cc1
Put plainly: log2 fold change, soluble protein after heating vs DMSO (PISA); higher = thermal stabilisation; K562 lysate, 10 uM; active = over 0.2 and 3.5 SD of the protein, either way, in both replicates (recomputed). The procedure, abridged:
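Soluble protein was defined as the supernatant remaining after 21,000xg for 90 min, following pooling of heated aliquots and adjustment to 0.5% NP-40 at 4°C. Before that, crude K562 extract at 1 mg/mL protein in PBS pH 7.4 with 1 mM MgCl2 was treated with 10 μM compound for 30 min and heated for 3 min across 48°C-58°C. Quantification used TMTpro 16plex LC-MS/MS with channel sums equalised, and values are log-two fold changes in thermal stability relative to solvent controls from duplicates.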
Turning to DTL (UniProt Q9NZJ0), the log2 fold change was -0.011 (inactive).
The figure for EXOC1 (UniProt Q9NV70) is -0.019 (inactive).
Take EEFSEC (UniProt P57772): the log2 fold change was -0.022 (inactive).
Take ETFRF1 (UniProt Q6IPR1): the log2 fold change is 0.03 (inactive).
GGT7 (UniProt Q9UJ14): the log2 fold change is -0.094 (inactive).
In the case of FLAD1 (UniProt Q8NFF5), the log2 fold change is -0.012 (inactive).
Consider DST (UniProt Q03001), for which the log2 fold change was 0.262 (inactive).
As for EP400 isoform 5 (UniProt Q96L91), the figure is -0.047 (inactive).
As for FDFT1 (UniProt P37268), the figure is -0.004 (inactive); as for ENGASE (UniProt Q8NFI3), -0.01 (inactive).
Turning to DUSP22 isoform 2 (UniProt Q9NRW4), the log2 fold change was -0.025 (inactive).
As for ERAL1 (UniProt O75616), the log2 fold change is -0.013 (inactive).
Turning to EED, A0A5F9ZI63, the log2 fold change was -0.022 (inactive).
As for DUS3L (UniProt Q96G46), the log2 fold change was 0.002 (inactive).
Take DUS2 (UniProt Q9NX74): the log2 fold change is -0.01 (inactive).
Turning to FYB1 isoform 3 (UniProt O15117), the log2 fold change was 0.007 (inactive).
Regarding FARSA (UniProt Q9Y285), the log2 fold change is -0.025 (inactive).
On to FBRSL1, A0A3B3IRR3, for which the log2 fold change was 0.043 (inactive).
As to ECI2 (UniProt O75521), the log2 fold change was 0.08 (inactive).
The figure for FBXO22 (UniProt Q8NEZ5) is 0.014 (inactive); for DYNC1I2 isoform 2 (UniProt Q13409) it is 0.138 (inactive); for FAM118B (UniProt Q9BPY3) it is 0 (inactive).
With GCLM (UniProt P48507), the log2 fold change is 0.007 (inactive).
With EMP3 (UniProt P54852), the log2 fold change was 0.013 (inactive).
Consider DTWD1 (UniProt Q8N5C7), for which the log2 fold change was 0.059 (inactive).
As for FAM204A (UniProt Q9H8W3), the figure is -0.057 (inactive).
Turning to FNBP1L (UniProt Q5T0N5), the log2 fold change is 0.001 (inactive).
Regarding GAA (UniProt P10253), the log2 fold change is -0.038 (inactive).
As for FOXK1 (UniProt P85037), the log2 fold change is 0.022 (inactive).
With FKBP1A (UniProt P62942), the log2 fold change was -0.154 (inactive).
Consider GEMIN5 (UniProt Q8TEQ6), for which the log2 fold change is 0 (inactive).
In the case of FNTB (UniProt P49356), the log2 fold change is 0.03 (inactive).
As for DSN1 (UniProt Q9H410), the figure is -0.028 (inactive); as for FBXO30 (UniProt Q8TB52), -0.01 (inactive).
GALNT2 (UniProt Q10471): the log2 fold change is -0.018 (inactive).
